This is an account of results in PubChem BioAssay (NCATS).

Records with an inconclusive call do not appear. Unmarked numbers belong to inactive results. The call rests on the fitted dose curve; in most records, active means well fitted inhibition curve with a large enough effect; inconclusive means small, poorly fitted or top-dose-only effect; inactive means flat fitted curve, though single readings scatter.
On the % scale 0 is the no-effect control and ±100 the full control effect.

Sequence of Calcium and integrin-binding protein 1 (Homo sapiens) (Q99828 whole entry, looked up): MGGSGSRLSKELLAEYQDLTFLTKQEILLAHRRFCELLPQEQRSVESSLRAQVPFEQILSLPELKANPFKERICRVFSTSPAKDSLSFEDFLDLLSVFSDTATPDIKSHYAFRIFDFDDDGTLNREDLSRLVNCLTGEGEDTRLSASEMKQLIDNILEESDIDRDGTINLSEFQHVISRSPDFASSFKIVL

This assay has as its target Calcium and integrin-binding protein 1 (Homo sapiens) (UniProt Q99828). In words: Primary qHTS for Identification of Calcium Integrin Binding Protein 1 (CIB1) Competitor (AID 1508620).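 Further: GST tagged CIB1 binding a fluorescein labelled alphaIIb integrin peptide tracer; top concentration of the series differs between compounds.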 The following applies: CIB1-GST / FITC-alphaIIb peptide fluorescence polarization; series mostly up to 114 µM; activity change, negative = inhibition: at the top concentration. Summed up: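 CIB1-GST (1 uM final) and compound incubated 15 min at room temperature before adding FITC-alphaIIb peptide tracer (100 nM final). Competition for binding read by fluorescence polarization (ex 480, em 540) after another 15 min at room temperature.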
On the technique in general: In qHTS, concentration-response curves come from the screen itself.
As to `Cc1nc(NC(=O)N2CCC[C@H]2C(N)=O)sc1-c1ccnc(C(C)(C)C(F)(F)F)c1`, the “activity change, negative = inhibition” value was -5.44%. Regarding `CC1CCC/C=C/C(=O)c2c(O)cc(O)cc2CC(=O)O1` (stereo not given), the “activity change, negative = inhibition” value was -13%. For `Cn1ncc2cc(-c3cnc(N)c(Cl)c3N3CCC4(CCNC4=O)CC3)ccc21`, the “activity change, negative = inhibition” value was -1.97%. `C=C1C(=O)OC2C1CCC1(C)C(O)CC=C(C)C21` (stereo not given): the “activity change, negative = inhibition” value was -13.5%.

Consider `CC1(CO)CC(O)[C@]2(C(=O)O)CCC34CC3(C=CC3[C@]5(C)C(CC[C@]34C)C(C)(CO)[C@@H](O)[C@H](O)[C@@H]5O)C2C1` (stereo not given in full), for which the “activity change, negative = inhibition” value was 1.18% [at 57.7 µM]. Take `COCc1c(Cl)ccc2c1CC[C@H]2c1ncc[nH]1`: the “activity change, negative = inhibition” value was -3.41%.

Take `CC(=O)O[C@H]1[C@H](O)C[C@@]2(C)C(CC[C@]3(C)C2CC=C2C4CC(C)(C)CC[C@]4(C(=O)O)CC[C@]23C)C1(C)C` (stereo not given in full): the “activity change, negative = inhibition” value was -3.12% [at 57.7 µM]. With `CN(C)CCN(Cc1ccccc1)C(=O)c1cc(-c2ccc(F)cc2)n2nc(C(C)(C)C)cc2n1`, the “activity change, negative = inhibition” value is -13%. For `Cn1cc(-c2cnn3c(N)c(Br)c([C@@H]4CCCNC4)nc23)cn1`, the “activity change, negative = inhibition” value was 6.59%. As for `O=S(=O)(c1ccc(Cl)cc1)N1CCN(c2ccnc3cc(Cl)ccc23)CC1`, the figure is 1.66%; as for `COc1ccccc1S(=O)(=O)Nc1ccc2c(c1)CN(C)C(=O)N2`, -1.26%.

On to `CC(C)S(=O)(=O)NC[C@@H]1CC(c2ccc(N3CCCC3)c(F)c2)=NO1`, for which the “activity change, negative = inhibition” value is 1.98%. For the compound `O=C(CSc1nc2ccccc2c(=O)n1-c1ccccc1)Nc1ccc2c(c1)CCC2`, the “activity change, negative = inhibition” value was 2.77%. As for `Clc1ccc(Nc2nc3ccccc3c3nc(C4CCCCC4)[nH]c23)cc1Cl`, the “activity change, negative = inhibition” value is 1.19%. On to `O=C(NCCN1CCN(c2cccc3ccc(O)cc23)CC1)c1ccc(F)cc1`, for which the “activity change, negative = inhibition” value was -4.3%.
